Assay results from PubChem BioAssay AID1159580 (chemical genetic matrix, 2015).
Where “and” joins values, the source holds several entries; their conditions need not be identical. Equal entries are not always repeated. Hit rate of the full screen: of about 5,500 compounds, about 2,000 (36%) were called active. Inconclusive results (about 18%) are left out. No stated cut-off is given here; in the data, active means normalized growth mostly below about 0.91 (no sharp cut-off); inconclusive means no clear call, values can overlap the other calls; inactive means mostly above about 0.92. Some of the results follow.

Test: chemical genetic growth profiling, strain panel (AID 1159580);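 further: tested at 20 µM; growth read once vehicle control cultures reached saturation at 30 °C; 1 = growth at the plate median or of vehicle wells; lower values mean less growth of the strain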
Details: S. cerevisiae deletion strains, growth OD

Measured: normalized growth

CC(C)(Sc1cc(C(C)(C)C)c(O)c(C(C)(C)C)c1)Sc1cc(C(C)(C)C)c(O)c(C(C)(C)C)c1
inactive: locus YAL013W, strain DEP1, hits give low values 1.02 | locus YAL021C, strain ccr4, hits give low values 1.03 | locus YAL026C, strain drs2, hits give low values 1.01 | locus YAL030W, strain snc1, hits give low values 1 | locus YBL061C, strain skt5, hits give low values 0.993 | locus YBR009C, strain hhf1, hits give low values 1.02 | locus YBR021W, strain FUR4, hits give low values 1.01 | locus YBR023C, strain chs3, hits give low values 0.998 | locus YBR171W, strain sec66, hits give low values 1 | locus YBR229C, strain ROT2, hits give low values 1.01 | locus YBR231C, strain swc5, hits give low values 0.998 | locus YBR279W, strain paf1, hits give low values 0.993 | locus YCL011C, strain gbp2, hits give low values 1.02 | locus YCL016C, strain dcc1, hits give low values 1 | locus YCL029C, strain bik1, hits give low values 1.04 | locus YCL069W, strain vba3, hits give low values 1.01 | locus YCR088W, strain abp1, hits give low values 1 | locus YDL005C, strain med2, hits give low values 1.02 | locus YDL035C, strain GPR1, hits give low values 1.02 | locus YDL040C, strain nat1, hits give low values 0.991 | locus YDL074C, strain BRE1, hits give low values 1.03 | locus YDL101C, strain DUN1, hits give low values 1.02 | locus YDL134C, strain PPH21, hits give low values 1 | locus YDL185W, strain tfp1, hits give low values 1.02 | locus YDL192W, strain arf1, hits give low values 1.03 | locus YDR001C, strain nth1, hits give low values 1.02 | locus YDR069C, strain doa4, hits give low values 0.999 | locus YDR101C, strain arx1, hits give low values 1.02 | locus YDR137W, strain rgp1, hits give low values 0.99 | locus YDR150W, strain NUM1, hits give low values 1.01 | locus YDR159W, strain sac3, hits give low values 0.989 | locus YDR162C, strain NBP2, hits give low values 1.01 | locus YDR195W, strain ref2 1.06 | locus YDR297W, strain sur2, hits give low values 0.99 | locus YDR318W, strain mcm21, hits give low values 1.04 | locus YDR334W, strain swr1, hits give low values 1.02 | locus YDR335W, strain msn5, hits give low values 1.01 | locus YDR388W, hits give low values 1.02 | locus YDR392W, strain spt3, hits give low values 1.03 | locus YDR502C, strain sam2, hits give low values 1.02 | locus YEL003W, strain gim4, hits give low values 1.02 | locus YEL037C, strain rad23, hits give low values 1.01 | locus YEL061C, strain CIN8 (second series), hits give low values 1.01 | locus YEL061C, strain CIN8, hits give low values 1.01 | locus YER015W, strain faa2, hits give low values 1.01 | locus YER016W, strain bim1, hits give low values 1.01 | locus YER110C, hits give low values 1.02 | locus YER111C, strain swi4, hits give low values 1.01 | locus YER155C, strain BEM2 (second series), hits give low values 0.985 | locus YER155C, strain BEM2, hits give low values 1.01 | locus YER167W, strain BCK2, hits give low values 1.03 | locus YFR010W, strain ubp6, hits give low values 1.04 | locus YGL078C, strain dbp3, hits give low values 1.03 | locus YGL167C, strain pmr1, hits give low values 0.998 | locus YGL173C, strain kem1, hits give low values 0.986 | locus YGL227W, strain vid30, hits give low values 1.02 | locus YGL240W, strain doc1, hits give low values 0.958 | locus YGL248W, strain PDE1, hits give low values 1.01 | locus YGL253W, strain hxk2, hits give low values 1.02 | locus YGR078C, strain PAC10, hits give low values 1.02 | locus YGR135W, strain pre9, hits give low values 1.04 | locus YGR229C, strain SMI1, hits give low values 1.02 | locus YGR252W, strain gcn5, hits give low values 1.06 | locus YHR013C, strain ard1, hits give low values 1 | locus YHR027C, strain rpn1, hits give low values 1 | locus YHR030C, strain SLT2, hits give low values 1.02 and 0.989 | locus YHR079C, strain IRE1 (second series), hits give low values 1.02 | locus YHR079C, strain IRE1, hits give low values 1 | locus YHR094C, strain hxt1, hits give low values 1.02 | locus YHR129C, strain ARP1, hits give low values 1.01 | locus YHR142W, strain chs7, hits give low values 1.04 | locus YHR200W, strain rpn10, hits give low values 1.01 | locus YIL066C, strain RNR3, hits give low values 1.01 | locus YIL073C, strain SPO22, hits give low values 1.05 | locus YIL125W, strain kgd1, hits give low values 1.02 | locus YIR030C, strain dcg1, hits give low values 1.02 | locus YJL092W, strain hpr5, hits give low values 1.01 | locus YJL095W, strain BCK1 (second series), hits give low values 1 | locus YJL095W, strain BCK1, hits give low values 1.05 and 0.992 | locus YJL115W, strain asf1, hits give low values 0.993 | locus YJL129C, strain trk1, hits give low values 1.02 | locus YJL134W, strain LCB3, hits give low values 1.01 | locus YJL154C, strain vps35, hits give low values 1.01 | locus YJL164C, strain tpk1, hits give low values 1.01 | locus YJL166W, strain qcr8, hits give low values 1.01 | locus YJL168C, strain set2, hits give low values 1.02 | locus YJL187C, strain SWE1 (second series), hits give low values 1.02 | locus YJL187C, strain SWE1, hits give low values 1 | locus YJR043C, strain POL32, hits give low values 1.03 | locus YJR066W, strain TOR1, hits give low values 0.9
active: locus YGL086W, strain mad1, hits give low values 1.35 [resistant]
